Experimental data reported in PubChem BioAssay (Tox21).
Values joined by “and” are separate entries in the source; they are usually repeats but may differ in a detail not shown here. Equal values may be shown once. Results filed as inconclusive are left out. A call without a number means that no potency is given here. The source holds several records for some structures; these can differ, active in one and inactive in another. Active and inactive are the calls of the source. Unless noted, calls come from the whole dose curve.

Assays:
[1] = qHTS assay to identify small molecule agonists of the estrogen receptor beta (ER-beta) signaling pathway - cell viability counter screen (AID 1259380; active = well fitted curve in the direction sought with a large enough effect in the repeat runs; an effect the other way counts as inactive or inconclusive; note: nearly all actives have a fitted effect of over 30% in size; note: potency is the fitted concentration of half-maximal effect)
In short: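 ER-beta-UAS-bla HEK293T cells in medium with 2% charcoal-stripped FBS, pre-incubated 6 hr, then treated 16 hr at 37C. Cytotoxicity read in the same wells by CellTiter-Glo luminescence after 30 min at room temperature.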

[2] = qHTS assay to identify small molecule antagonists of the estrogen receptor beta (ER-beta) signaling pathway - cell viability counter screen (AID 1259382; active = well fitted curve in the direction sought with a large enough effect in the repeat runs; an effect the other way counts as inactive or inconclusive; note: nearly all actives have a fitted effect of over 55% in size; note: potency is the fitted concentration of half-maximal effect)
In short: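 ER-beta-UAS-bla HEK293T cells in 2% charcoal-stripped FBS medium, treated with compound plus 1 nM 17-beta-estradiol for 16 h at 37C. Viability read by CellTiter-Glo luminescence after 30 min at room temperature in the same wells.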

[3] = target: Thyrotropin receptor (Homo sapiens) (UniProt P16473); assay: qHTS assay to identify small molecule antagonists of the thyroid stimulating hormone receptor (TSHR) signaling pathway (AID 1259385); note: nearly all actives have a fitted effect of over 20% in size; note: potency is the fitted concentration of half-maximal effect
Thyrotropin receptor (Homo sapiens), sequence (P16473 whole entry, looked up): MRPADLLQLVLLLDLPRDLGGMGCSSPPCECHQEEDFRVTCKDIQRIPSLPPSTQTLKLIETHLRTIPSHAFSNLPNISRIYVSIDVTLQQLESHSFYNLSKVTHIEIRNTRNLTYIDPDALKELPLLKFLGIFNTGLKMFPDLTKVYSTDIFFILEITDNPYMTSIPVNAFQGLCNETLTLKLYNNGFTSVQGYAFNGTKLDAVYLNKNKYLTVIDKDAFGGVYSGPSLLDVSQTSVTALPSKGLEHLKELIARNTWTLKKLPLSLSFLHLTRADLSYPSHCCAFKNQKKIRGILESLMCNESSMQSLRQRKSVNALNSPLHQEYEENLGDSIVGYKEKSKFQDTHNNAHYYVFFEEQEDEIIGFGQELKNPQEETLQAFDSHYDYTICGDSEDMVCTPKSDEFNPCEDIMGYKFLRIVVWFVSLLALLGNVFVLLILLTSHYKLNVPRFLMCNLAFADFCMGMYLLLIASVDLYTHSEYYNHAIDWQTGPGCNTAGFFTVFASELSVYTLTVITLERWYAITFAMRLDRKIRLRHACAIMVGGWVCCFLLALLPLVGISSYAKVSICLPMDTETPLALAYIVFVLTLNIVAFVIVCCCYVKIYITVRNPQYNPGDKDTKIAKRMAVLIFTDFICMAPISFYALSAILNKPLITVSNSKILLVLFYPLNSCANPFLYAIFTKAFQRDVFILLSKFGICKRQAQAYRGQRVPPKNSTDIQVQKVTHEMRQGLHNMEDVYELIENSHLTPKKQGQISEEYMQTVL
In short: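 TSHR-HEK293 cells were plated and held 18 h at 37C/5% CO2, then given compound plus Ro20-1724 and stimulated with TSH at 1.5 ng/mL final. After 30 min at room temperature, cAMP was detected with cAMP-d2/anti-cAMP-cryptate (1 h) by fluorescence.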

[4] = qHTS assay to identify small molecule agonists of the androgen receptor (AR) signaling pathway in the presence of an antagonist - cell viability counter screen (AID 1259379; active = well fitted curve in the direction sought with a large enough effect in the repeat runs; an effect the other way counts as inactive or inconclusive; note: nearly all actives have a fitted effect of over 25% in size; note: potency is the fitted concentration of half-maximal effect)
In short: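 MDA-kb2 cells (MMTV-luciferase, AR/GR), 3,000/well, 5 h attachment, then 3.0 µM nilutamide (final) and compounds at 15 concentrations. Viability by CellTiter-Fluor fluorescence after 16 h at 37 °C, 0% CO2, in the reporter wells.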

[5] = target: Estrogen receptor (Homo sapiens) (UniProt P03372); assay: qHTS assay to identify small molecule agonists of the estrogen receptor alpha (ER-alpha) signaling pathway in the presence of an antagonist (AID 1259383); note: nearly all actives have a fitted effect of over 15% in size; note: potency is the fitted concentration of half-maximal effect; for activation: top concentration of the series differs between compounds
Estrogen receptor (Homo sapiens), sequence (P03372 whole entry, looked up): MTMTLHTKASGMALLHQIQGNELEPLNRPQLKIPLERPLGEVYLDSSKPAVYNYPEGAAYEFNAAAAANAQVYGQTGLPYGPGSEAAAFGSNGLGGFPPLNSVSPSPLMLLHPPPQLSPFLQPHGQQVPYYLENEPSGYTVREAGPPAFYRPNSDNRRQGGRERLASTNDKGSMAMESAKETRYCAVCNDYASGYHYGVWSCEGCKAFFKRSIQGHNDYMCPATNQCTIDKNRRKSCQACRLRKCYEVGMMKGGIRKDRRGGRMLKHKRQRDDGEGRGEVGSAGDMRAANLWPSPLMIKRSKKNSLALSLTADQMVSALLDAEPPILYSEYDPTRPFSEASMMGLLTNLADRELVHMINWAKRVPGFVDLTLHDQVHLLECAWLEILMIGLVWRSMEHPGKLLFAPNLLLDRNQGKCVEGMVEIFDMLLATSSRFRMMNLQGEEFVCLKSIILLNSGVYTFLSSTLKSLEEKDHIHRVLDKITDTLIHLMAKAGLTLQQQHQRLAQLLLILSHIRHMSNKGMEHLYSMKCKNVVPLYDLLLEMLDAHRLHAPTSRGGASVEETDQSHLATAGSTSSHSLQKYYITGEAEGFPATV
In short: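 VM7Luc4E2 cells express endogenous full-length ER-alpha with an ERE-luciferase reporter and were hormone-deprived for 5 days. Compounds at 15 concentrations were added with 10.0nM ICI-182,780 for 22hr at 37C. Luminescence was read with ONE-Glo.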

[6] = qHTS assay to identify small molecule agonists or antagonists of the thyroid stimulating hormone receptor (TSHR) signaling pathway - wild type cell line counter screen (AID 1259384); note: potency is the fitted concentration of half-maximal effect
In short: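 Wild-type HEK293 cells were plated 18 h at 37 C/5% CO2, pin-dosed with compound plus Ro20-1724 medium, held 30 min at room temperature, then given cAMP-d2 and anti-cAMP-cryptate; fluorescence was read after 1 h. Fifteen concentrations, triplicate.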

[7] = target: Estrogen receptor beta (Homo sapiens) (UniProt Q92731); assay: qHTS assay to identify small molecule agonists of the estrogen receptor beta (ER-beta) signaling pathway (AID 1259377; active = well fitted activation curve with a large enough effect in the signal ratio in the repeat runs, not every such curve was filed as active; the % refers to the signal ratio)
Estrogen receptor beta (Homo sapiens), sequence (Q92731 whole entry, looked up): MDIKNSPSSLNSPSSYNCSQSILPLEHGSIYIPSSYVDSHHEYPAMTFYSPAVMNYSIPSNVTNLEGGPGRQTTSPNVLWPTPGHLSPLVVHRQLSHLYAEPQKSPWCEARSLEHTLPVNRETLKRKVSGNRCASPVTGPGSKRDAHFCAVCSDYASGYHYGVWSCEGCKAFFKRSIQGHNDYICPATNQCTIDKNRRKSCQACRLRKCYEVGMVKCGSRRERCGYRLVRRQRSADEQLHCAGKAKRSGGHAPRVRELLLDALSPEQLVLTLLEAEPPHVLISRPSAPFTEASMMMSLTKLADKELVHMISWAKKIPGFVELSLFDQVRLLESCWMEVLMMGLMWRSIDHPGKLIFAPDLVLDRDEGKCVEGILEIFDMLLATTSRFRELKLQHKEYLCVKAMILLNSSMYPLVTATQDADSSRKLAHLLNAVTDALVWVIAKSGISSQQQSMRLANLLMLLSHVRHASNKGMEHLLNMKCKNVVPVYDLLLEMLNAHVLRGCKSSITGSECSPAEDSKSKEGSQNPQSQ
In short: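 ER-beta-UAS-bla HEK293T cells in medium with 2% charcoal-stripped FBS were exposed to compounds for 16 h at 37C. Beta-lactamase reporter activity was read as fluorescence after 2 h with LiveBLAzer B/G FRET substrate at room temperature.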

[8] = target: Androgen receptor (Homo sapiens) (UniProt P10275); assay: qHTS assay to identify small molecule agonists of the androgen receptor (AR) signaling pathway in the presence of an antagonist (AID 1259381); note: nearly all actives have a fitted effect of over 15% in size
Androgen receptor (Homo sapiens), sequence (P10275 whole entry, looked up): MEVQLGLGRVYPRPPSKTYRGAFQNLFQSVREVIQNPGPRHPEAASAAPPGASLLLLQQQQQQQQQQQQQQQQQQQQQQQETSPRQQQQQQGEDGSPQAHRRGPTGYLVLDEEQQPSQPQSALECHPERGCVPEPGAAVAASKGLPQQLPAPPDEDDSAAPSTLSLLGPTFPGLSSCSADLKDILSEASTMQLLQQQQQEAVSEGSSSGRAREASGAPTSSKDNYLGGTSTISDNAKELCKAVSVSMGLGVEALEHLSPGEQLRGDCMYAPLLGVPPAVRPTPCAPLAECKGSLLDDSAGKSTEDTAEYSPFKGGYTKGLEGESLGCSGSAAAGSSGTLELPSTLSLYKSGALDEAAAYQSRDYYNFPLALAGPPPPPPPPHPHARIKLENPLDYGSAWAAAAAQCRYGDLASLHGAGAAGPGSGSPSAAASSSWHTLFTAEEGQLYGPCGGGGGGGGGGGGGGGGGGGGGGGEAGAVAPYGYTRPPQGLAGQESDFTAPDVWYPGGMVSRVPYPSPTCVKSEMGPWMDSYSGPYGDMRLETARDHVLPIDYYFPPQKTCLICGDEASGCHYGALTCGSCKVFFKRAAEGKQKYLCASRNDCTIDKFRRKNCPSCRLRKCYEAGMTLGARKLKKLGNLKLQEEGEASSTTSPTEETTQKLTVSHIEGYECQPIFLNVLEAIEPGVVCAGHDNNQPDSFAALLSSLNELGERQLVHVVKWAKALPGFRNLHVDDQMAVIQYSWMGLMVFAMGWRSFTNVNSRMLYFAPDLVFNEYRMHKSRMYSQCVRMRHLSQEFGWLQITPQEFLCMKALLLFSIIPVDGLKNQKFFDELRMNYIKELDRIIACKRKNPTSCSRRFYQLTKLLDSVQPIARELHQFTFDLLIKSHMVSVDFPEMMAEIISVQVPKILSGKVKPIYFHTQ
In short: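 MDA-kb2 cells carrying MMTV-luciferase (AR/GR responsive), 3,000 cells/well, co-treated with 3.0 uM nilutamide final. Compounds at 15 concentrations, 16 hr at 37C without CO2. Luciferase luminescence read after 30 min with ONE-Glo.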

[9] = target: Estrogen receptor beta (Homo sapiens) (UniProt Q92731); assay: qHTS assay to identify small molecule antagonists of the estrogen receptor beta (ER-beta) signaling pathway (AID 1259378; active = well fitted inhibition curve with a large enough effect in the signal ratio in the repeat runs, not every such curve was filed as active; the % refers to the signal ratio; note: potency is the fitted concentration of half-maximal effect)
In short: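 ER-beta-UAS-bla HEK293T (GripTite) cells in 2% charcoal-stripped FBS medium were preincubated 6 hr at 37C, dosed with compound, then stimulated with 1 nM E2 (final) for 16 hr; beta-lactamase reporter read by B/G FRET fluorescence after 2 hr substrate loading.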

Row | Compound | Potency [1] | Potency [2] | Potency [3] | Potency [4] | Potency [5] | Potency [6] | outcome [7] | Potency [8] | Potency [9]
1 | COc1ccc(CCN(C)CCCC(C#N)(c2ccc(OC)c(OC)c2)C(C)C)cc1OC (configuration not stated) | inactive | inactive | 43.2 µM (active) |  |  |  |  |  | 
2 | CCC[C@H](N[C@@H](C)C(=O)N1[C@H](C(=O)O)C[C@@H]2CCCC[C@@H]21)C(=O)OCC | inactive | inactive | inactive | inactive | inactive | inactive |  |  | 
3 | Oc1c(Cl)cc(Cl)c(Cl)c1Cc1c(O)c(Cl)cc(Cl)c1Cl | 60.9 µM (active) and 30.6 µM (active) | 48.4 µM (active) and 34.4 µM (active) and inactive | inactive |  |  | inactive | inactive | inactive | 
4 | O=C1CC2(CCCC2)CC(=O)N1CCCCN1CCN(c2ncccn2)CC1 | 4.86 µM (active) | inactive | inactive | inactive |  | inactive |  |  | 
5 | O=C(OCc1ccccc1)c1ccc(O)cc1 | inactive | inactive | inactive | inactive | 30.6 µM (active) and 29.8 µM (active) | inactive |  |  | 19.3 µM (active)
6 | c1ccc2c(c1)CCCC2C1=NCCN1 (configuration not stated) | inactive | inactive | inactive |  | inactive | inactive |  |  | 
7 | CC1=C(C=O)C(C)(C)CC=C1 | inactive | inactive | inactive | inactive |  | inactive |  |  | 
8 | C=CS(=O)(=O)O | inactive | inactive | inactive |  | inactive | inactive | inactive |  | inactive
9 | CCc1cc(C(C)(C)C)c(O)c(C(C)(C)C)c1 | inactive | inactive | inactive | inactive |  | inactive |  |  | 
10 | CC(=O)O[C@]1(C(C)=O)CC[C@H]2[C@@H]3C[C@H](C)C4=CC(=O)CC[C@]4(C)[C@H]3CC[C@@]21C | inactive | inactive | inactive | inactive | inactive | inactive |  |  | 
11 | Oc1c(Cl)cc(Cl)cc1Sc1cc(Cl)cc(Cl)c1O | 54.6 µM (active) and 61.1 µM (active) | 30.7 µM (active) and 54.5 µM (active) | inactive |  | inactive | inactive | inactive |  | 27.8 µM (active) and 7.7 µM (active)
12 | O=C(O)Cn1cnnn1 | inactive | inactive | inactive |  | inactive | inactive | inactive | inactive | inactive
13 | CCn1c2ccccc2c2cc(N)ccc21 | 17.1 µM (active) and 15.4 µM (active) | inactive | inactive |  | inactive | inactive | inactive |  | inactive
14 | [Cl][In]([Cl])[Cl] |  | inactive |  | inactive | inactive |  |  |  | 
15 | CCCN[C@H]1CCc2nc(N)sc2C1 | inactive | inactive | inactive |  |  | inactive |  |  | 
16 | O=C1OC2(c3ccc(O)cc3Oc3cc(O)ccc32)c2ccccc21 | inactive | inactive | inactive |  | inactive | inactive |  |  | 
17 | CC(C)(C)NCC(O)c1cc(O)cc(O)c1 (configuration not stated) | inactive | inactive | inactive |  |  | 2.03 µM (active) |  |  | 
18 | CCC(C)(C)C(=O)O[C@H]1C[C@@H](C)C=C2C=C[C@H](C)[C@H](CC[C@@H]3C[C@@H](O)CC(=O)O3)[C@H]21 | 27.3 µM (active) and 13.3 µM (active) | 11.9 µM (active) | inactive | inactive | inactive | inactive | inactive |  | 
19 | NC12CC3CC(CC(C3)C1)C2 | inactive | inactive |  | inactive |  |  |  |  | 
20 | CCOc1ccc2c(c1)C(C)=CC(C)(C)N2 | inactive | inactive | inactive | inactive | inactive | inactive |  | inactive | 
21 | OCCN1CCNCC1 | inactive | inactive | inactive |  | inactive | inactive | inactive |  | inactive
22 | CNC1(C)C2CCC(C2)C1(C)C (configuration not stated) | inactive | inactive |  | inactive |  | inactive |  |  | 
23 | COc1ccc(Cc2cnc(N)nc2N)cc1OC | inactive | inactive | inactive |  | inactive | inactive | inactive | inactive | inactive
24 | c1ccc2cc3c(ccc4ccccc43)cc2c1 | inactive | inactive | inactive |  |  | inactive |  |  | 
25 | CC(C)CCOC(=O)c1ccc(N(C)C)cc1 | inactive | inactive |  | inactive | 2.98 µM (active) | inactive | inactive |  | 
26 | CC[C@@H](N)CO | inactive | inactive | inactive |  | inactive | inactive |  |  | 
27 | CO[Si](OC)(OC)c1ccccc1 | inactive | inactive | inactive |  | inactive | inactive | inactive |  | inactive
28 | CN(C)c1ccc2nc3ccc(=[N+](C)C)cc-3sc2c1 | 2.08 µM (active) and 27.3 µM (active) and 3.76 µM (active) |  |  | 3.3 µM (active) and 6.86 µM (active) and 4.22 µM (active) | inactive |  |  |  | 
29 | CCCCCCCCCCCCCC[P+](CCCC)(CCCC)CCCC | 17.1 µM (active) and 27.3 µM (active) | 19.2 µM (active) and 24.3 µM (active) | 54.2 µM (active) and 48.6 µM (active) | 19.2 µM (active) and 15.4 µM (active) | inactive | inactive |  | inactive | 
30 | COc1cc(C(=S)N2CCOCC2)ccc1O | inactive | inactive | inactive |  | inactive | inactive |  | inactive | 
